The experiment is described as follows: TERT promoter activity modulators, primary screen, cell-based, luciferase reporter, human (AID 1259240). To be noted: A2780 TERT promoter luciferase reporter, 16 h; at 20 µM, fold versus average of vehicle-only wells. A general note: In a reporter assay the amount or activity of a reporter protein is the signal.

A number with no mark means an inactive call. Active and inactive are the calls of the source. No stated cut-off is given here; in the data, active means fold change mostly below about -2 (no sharp cut-off); inactive means mostly above about -1.8.

With `O=C(CSc1ncnc2ccccc12)N1CCc2ccccc21`, the fold change was 1.26.

Consider `CC(C)(C)NC(=O)Cn1c(=O)oc2ccc(Cl)cc21`, for which the fold change is -3.03 (active).

For the molecule `CCCc1nc2ccccc2c2nc(N)nn12`, the fold change was -2.02 (active).

With `O=C(Nc1ccc(C(F)(F)F)cc1)C1CCCN1S(=O)(=O)c1cccc2nsnc12` (stereo not drawn), the fold change is -1.19.

Turning to `CC1=NN(c2nc3ccccc3nc2-n2nc(C)cc2C)C(=O)C1`, the fold change was -1.08.

In the case of `O=C(c1cncc(Br)c1)N1CCN(c2ccc(N3CCOCC3)nn2)CC1`, the fold change is 1.24.

For `CCCCN1C(=O)C(O)(CC(=O)c2cccs2)c2ccccc21` (stereo not drawn), the fold change is -1.63.

Turning to `CCOC(=O)C1CCN(c2c(N3CCN(CC)CC3)c(=O)c2=O)CC1`, the fold change is 1.21.

Turning to `NC(=O)c1c(NC(=O)CN2C(=O)c3ccccc3S2(=O)=O)sc2c1CCCC2`, the fold change was 1.23.

Turning to `COc1ccccc1-c1c(C)nn2c(N(C)CCC#N)cc(C)nc12`, the fold change is -1.5.

Consider `CCOc1cccc2cc(S(=O)(=O)c3ccc(C(C)(C)C)cc3)c(=O)oc12`, for which the fold change was -1.2.

Take `O=C(COc1ccc(Cl)cc1)Nc1ccc2nc3n(c(=O)c2c1)CCCCC3`: the fold change is -1.27.

As to `Cn1c(=O)[nH]c(=O)c2c1nc(NCCCO)n2Cc1ccccc1Cl`, the fold change was -1.16.

In the case of `Cc1cc(C(=O)O)ccc1-n1c(C)cc(C=C2C(=O)c3ccccc3C2=O)c1C`, the fold change is -2.23 (active).

Turning to `NC(=O)c1ccccc1NC(=O)c1cc(-c2ccc(Br)s2)nc2ccccc12`, the fold change is -2.57 (active).

In the case of `CC1CCCCC1NC(=O)c1cc2c(s1)-c1ccccc1OC2` (stereo not drawn), the fold change was -2.96 (active).

Turning to `CCN(CC)C(=O)c1sc(N2C(=O)Nc3ccccc3N2O)c(C(=O)OC)c1C`, the fold change was 1.14.

Consider `CC(C)CC(NS(=O)(=O)c1ccc2c(c1)oc(=O)n2C)C(=O)N1CCn2c1nc1ccccc12` (stereo not drawn), for which the fold change was -1.61.

Take `Cc1nc2cc(-c3ccccc3)nn2c(C)c1CCC(=O)NC(C)CCc1ccco1` (stereo not drawn): the fold change was -2.05 (active).

For `Cn1c(=O)c2c(SCC(=O)N3CCOCC3)nc(-c3ccco3)nc2n(C)c1=O`, the fold change is 1.36.

For `CC1CCCN(S(=O)(=O)c2cccc(-c3cn4cccnc4n3)c2)C1` (stereo not drawn), the fold change is -1.53.

Regarding `CC(=O)c1sc2nc(-c3ccc(Br)cc3)cn2c1C`, the fold change is -17 (active).

For `COc1cc(/C=C2\SC(N3CCN(C)CC3)=NC2=O)cc(OC)c1OC`, the fold change was -1.05.

Take `Cc1ccc2nc(NC3=NCN(Cc4ccco4)CN3)nc(C)c2c1`: the fold change was 1.

In the case of `O=C1c2cccnc2C(=O)N1CNc1ccccn1`, the fold change is -1.26.

On to `O=C(Cn1c(=O)oc2cc(S(=O)(=O)NC3CCCC3)ccc21)N1CCCC1`, for which the fold change is -1.19.

With `CCOC(=O)N1CCN(c2nc3ccccc3n3cnnc23)CC1`, the fold change was 1.59.

`CCOC(=O)/C(=N\OC)c1cn2cc(Br)ccc2n1`: the fold change was 1.2.

In the case of `CCC(C)NC(=O)Cn1ncc2c3ccccc3n(C)c2c1=O` (stereo not drawn), the fold change was -1.04.

On to `C=CCn1c(Oc2ccccc2Cl)nc2c1c(=O)n(C)c(=O)n2C`, for which the fold change was -2.84 (active).

In the case of `C=CCN1C(=O)/C(=c2\sc3nc(-c4ccccc4OC)nn3c2=O)c2cc(Br)ccc21`, the fold change is 1.17.

`Cc1ccc(Cn2nc(C)c(NC(=O)c3onc(C)c3Cl)c2C)cc1`: the fold change is 1.31.

Turning to `O=C(O)CSc1nc(-c2cccs2)cc(C(F)(F)F)n1`, the fold change is -1.48.

Consider `Cc1sc(-c2c(C#N)c(N)nc3c2CCCC3)cc1Br`, for which the fold change was -4.77 (active).

For `CCCc1nnc(NC(=O)Nc2ccccc2Cl)s1`, the fold change was -1.54.

`CCOC(=O)C1=C(CS(=O)(=O)c2ccc(Cl)cc2)NC(=O)NC1c1ccc(F)cc1` (stereo not drawn): the fold change was 1.41.

For the molecule `O=C(CSc1nncc2ccccc12)Nc1ccccc1`, the fold change is 1.07.

As to `COCCn1c(SCC(=O)Nc2nnc(C)s2)nc2c(c1=O)SC(C)C2` (stereo not drawn), the fold change was 1.17.

Turning to `O=C(Nc1ccc2nc3n(c(=O)c2c1)CCCCC3)C(=O)NC1CCCCC1`, the fold change was -1.44.

Regarding `COc1ccc(S(=O)(=O)N2N=C(c3ccc(NS(C)(=O)=O)cc3)CC2c2ccco2)cc1` (stereo not drawn), the fold change is 1.12.

As for `O=c1nc2s/c(=C\c3ccco3)c(=O)n2nc1Cc1ccc(Cl)cc1`, the fold change is -1.46.

Consider `CN(CC(=O)NCc1ccco1)S(=O)(=O)c1ccc2c(c1)c(=O)n(C)c(=O)n2C`, for which the fold change is -1.15.

As for `Cc1ccc(-c2nc3ccccc3n3cc4c(=O)n(C)c(=O)n(C)c4c23)cc1`, the fold change is -1.32.

Values taken from PubChem BioAssay AID1259240 (Keith Lab, Institute of Cancer Science, University of …, 2017).
